Compounds without any hit were thinned out: in the full panel of roughly 79,000, 15% have a hit. Unmarked numbers belong to inactive results. The source made the active and inactive calls. No stated cut-off is given here; in the data, active means growth inhibition above about 70%; inactive means the rest.

Assay [1] is described as follows: NCI Yeast Anticancer Drug Screen. Data for the rad50 strain (AID 155).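 Further: 0% = growth of vehicle-only cultures of the same strain.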 The following applies: S. cerevisiae rad50 strain growth inhibition, active compounds read high. A digest of the protocol: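 Genetically altered yeast (DNA repair pathway); compound treatment; growth inhibition vs vehicle ctrl.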
Assay [2] is described as follows: NCI Yeast Anticancer Drug Screen. Data for the mec2-1 strain (AID 157). Conditions: S. cerevisiae mec2-1 strain, active compounds read high. A digest of the protocol: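 Readout is yeast growth inhibition, normalised to vehicle-treated controls, in the mec2-1 strain exposed to compound.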
Assay [3] in a line: NCI Yeast Anticancer Drug Screen. Data for the sgs1 mgt1 strain (AID 161).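 Further: 0% = growth of cultures given vehicle only.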 The following applies: S. cerevisiae sgs1 mgt1 strain, active compounds read high. The method in brief: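 Compounds are added to genetically altered yeast, and growth is compared with cultures given vehicle alone to give percent inhibition.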
A short description of assay [4]: NCI Yeast Anticancer Drug Screen. Data for the bub3 strain (AID 167). Conditions: S. cerevisiae bub3 mutant strain, active compounds read high. A digest of the protocol: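 Yeast carrying a defined mutation is treated with each compound, and growth is compared with that of vehicle-exposed cells to give inhibition.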
The nature of assay [5]: NCI Yeast Anticancer Drug Screen. Data for the mlh1 rad18 strain (AID 175). Conditions: S. cerevisiae mlh1 rad18 strain growth inhibition, active compounds read high. A digest of the protocol:
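Test agents were incubated with a yeast strain of defined genotype (DNA damage repair defect). Inhibition of growth was derived by comparison with vehicle-exposed cultures.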

A short description of assay [6]: NCI Yeast Anticancer Drug Screen. Data for the cln2 rad14 strain (AID 165).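 Further: 0% = growth equal to vehicle treated cultures.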 The following applies: S. cerevisiae cln2 rad14 strain, active compounds read high. The method in brief: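 Relative to vehicle controls, growth inhibition of compound-treated cln2 rad14 yeast was recorded.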
[7] abbreviates: at 5.0 µM (retest, dose inferred, filed as 0.5).
[8] abbreviates: at 50.0 µM (retest, dose inferred, filed as 5.0).

Regarding `Nc1ccc2c(SCCCCCCCCSc3c4ccccc4nc4cc(N)ccc34)c3ccccc3nc2c1`, the growth inhibition in assay [1] (setting [7]) is 1%; in assay [1] (setting [8]), 74% (active); in assay [1] (at 50.0 µM), 48.9%; in assay [2] (setting [7]) it was 1%; in assay [2] (setting [8]) it was 67%; in assay [2] (at 50.0 µM), 9.15%. In addition, the growth inhibition in assay [3] (setting [7]) was -2%; in assay [3] (setting [8]), 72% (active); in assay [3] (at 50.0 µM), 22.9%; in assay [4] (setting [7]) it was -3%; in assay [4] (setting [8]), 72% (active); in assay [4] (at 50.0 µM), -4.05%. The growth inhibition in assay [5] (setting [7]) is 2%; in assay [5] (setting [8]) it was 94% (active); in assay [5] (at 50.0 µM), 32%.
With `CCOC(=O)C12CCSC1C1(C#N)C(C#N)=CC2(N=P(c2ccccc2)(c2ccccc2)c2ccccc2)n2c(=O)n(-c3ccccc3)c(=O)n21` (stereo not given), the growth inhibition in assay [1] (setting [7]) is 45%; in assay [1] (setting [8]), 29%; in assay [1] (at 50.0 µM), 68%; in assay [2] (setting [7]), 93% (active); in assay [2] (setting [8]), 18%; in assay [2] (at 50.0 µM), 39.9%. Further, the growth inhibition in assay [3] (setting [7]) was 28%; in assay [3] (setting [8]), 8%; in assay [3] (at 50.0 µM), 59.9%; in assay [6] (setting [7]), 32%; in assay [6] (setting [8]) it was 34%; in assay [6] (at 50.0 µM), 58.5%. Also, the growth inhibition was 96% (active) in assay [4] (setting [7]); 46% in assay [4] (setting [8]); 88.5% (active) in assay [4] (at 50.0 µM); 46% in assay [5] (setting [7]); 31% in assay [5] (setting [8]); 53.9% in assay [5] (at 50.0 µM).
For `O=[N+]([O-])c1ccccc1OS(=O)(=O)c1ccccc1`, the growth inhibition in assay [1] (setting [7]) was 0%; in assay [1] (setting [8]), -2%; in assay [1] (at 50.0 µM) it was -2.5%; in assay [2] (setting [7]), -12%; in assay [2] (setting [8]) it was -8%; in assay [2] (at 50.0 µM), -1.1%. The growth inhibition in assay [3] (setting [7]) is 4%; in assay [3] (setting [8]), 20%; in assay [3] (at 50.0 µM) it was -0.45%; in assay [6] (setting [7]), -25%; in assay [6] (setting [8]), 36%; in assay [6] (at 50.0 µM), 6.4%. Besides, the growth inhibition in assay [4] (setting [7]) is -4%; in assay [4] (setting [8]), 6%; in assay [4] (at 50.0 µM), 14.3%; in assay [5] (setting [7]), -6%; in assay [5] (setting [8]), 3%; in assay [5] (at 50.0 µM), 0.65%.
Turning to `COC(=O)C(CCC(=O)Cc1ccccc1)N1C(=O)c2ccccc2C1=O` (stereo not given), the growth inhibition in assay [1] (setting [7]) was 6%; in assay [1] (setting [8]), 67%; in assay [1] (at 50.0 µM), 70%; in assay [2] (setting [7]), 1%; in assay [2] (setting [8]), 91% (active); in assay [2] (at 50.0 µM), 56.9%. Besides, the growth inhibition was 16% in assay [3] (setting [7]); 87% (active) in assay [3] (setting [8]); 81.6% (active) in assay [3] (at 50.0 µM); 10% in assay [6] (setting [7]); 43% in assay [6] (setting [8]); 1.4% in assay [6] (at 50.0 µM). Besides, the growth inhibition in assay [4] (setting [7]) was 8%; in assay [4] (setting [8]), 86% (active); in assay [4] (at 50.0 µM), 76% (active); in assay [5] (setting [7]) it was 16%; in assay [5] (setting [8]), 89% (active); in assay [5] (at 50.0 µM) it was 88% (active).
As for `O=C(/C=C(\C(=O)c1ccccc1)N(/C(=C/C(=O)c1ccccc1)C(=O)c1ccccc1)c1ccccc1)c1ccccc1`, the growth inhibition in assay [1] (setting [7]) is 2%; in assay [1] (setting [8]), 30%; in assay [1] (at 50.0 µM), 92.2% (active); in assay [2] (setting [7]) it was -3%; in assay [2] (setting [8]) it was 13%; in assay [2] (at 50.0 µM), 88.8% (active). Besides, the growth inhibition in assay [3] (setting [7]) was -5%; in assay [3] (setting [8]), 30%; in assay [3] (at 50.0 µM), 90.8% (active); in assay [6] (setting [7]), -2%; in assay [6] (setting [8]), -21%; in assay [6] (at 50.0 µM) it was 83.5% (active). In addition, the growth inhibition in assay [4] (setting [7]) is 0%; in assay [4] (setting [8]), 34%; in assay [4] (at 50.0 µM), 88.4% (active); in assay [5] (setting [7]), 0%; in assay [5] (setting [8]) it was 12%; in assay [5] (at 50.0 µM), 92.7% (active).
As to `CCn1c(C)cc(=O)n1-c1ccc([N+](=O)[O-])cc1`, the growth inhibition in assay [1] (setting [7]) is -160%; in assay [1] (setting [8]), -148%; in assay [1] (at 50.0 µM), 51.1%; in assay [2] (setting [7]), -45%; in assay [2] (setting [8]), -50%; in assay [2] (at 50.0 µM) it was 17.4%. Moreover, the growth inhibition in assay [3] (setting [7]) is -60%; in assay [3] (setting [8]), -48%; in assay [3] (at 50.0 µM), 25.4%; in assay [4] (setting [7]), -71%; in assay [4] (setting [8]), -78%; in assay [4] (at 50.0 µM) it was 50.1%. In addition, the figures for the growth inhibition in assay [5] (setting [7]), in assay [5] (setting [8]) and in assay [5] (at 50.0 µM) were -146%, -110% and 68.9%, respectively.
As to `C/C(=N\NC(=S)Nc1ccc(Cl)cc1)c1nc2ncccc2[nH]1`, the growth inhibition was 3% in assay [1] (setting [7]); 98% (active) in assay [1] (setting [8]); 89.8% (active) in assay [1] (at 50.0 µM); -6% in assay [2] (setting [7]); 98% (active) in assay [2] (setting [8]); 90.2% (active) in assay [2] (at 50.0 µM). Also, the growth inhibition in assay [3] (setting [7]) is 0%; in assay [3] (setting [8]) it was 96% (active); in assay [3] (at 50.0 µM), 85.2% (active); in assay [6] (setting [7]), -38%; in assay [6] (setting [8]) it was 99% (active); in assay [6] (at 50.0 µM), 87.9% (active). The growth inhibition in assay [5] (setting [7]) is -1%; in assay [5] (setting [8]), 98% (active); in assay [5] (at 50.0 µM), 85.4% (active).
Take `Cc1ccc(C(OS(=O)(=O)c2ccc(C)cc2)C(F)(F)F)cc1` (stereo not given): the growth inhibition was -1% in assay [1] (setting [7]); -2% in assay [1] (setting [8]); 62.6% in assay [1] (at 50.0 µM); -11% in assay [2] (setting [7]); -1% in assay [2] (setting [8]); 52.5% in assay [2] (at 50.0 µM). In addition, the growth inhibition in assay [3] (setting [7]) is -4%; in assay [3] (setting [8]) it was -13%; in assay [3] (at 50.0 µM) it was 72.9% (active); in assay [4] (setting [7]) it was 0%; in assay [4] (setting [8]), 37%; in assay [4] (at 50.0 µM) it was 1.7%. The growth inhibition in assay [5] (setting [7]) was 19%; in assay [5] (setting [8]) it was 2%; in assay [5] (at 50.0 µM), 66.2%.
Take `Cc1ccc(S(=O)(=O)OCCCCOS(=O)(=O)c2ccc(C)cc2)cc1`: the growth inhibition in assay [1] (setting [7]) is 0%; in assay [1] (setting [8]), 4%; in assay [1] (at 50.0 µM) it was 76% (active); in assay [2] (setting [7]), -7%; in assay [2] (setting [8]), -3%; in assay [2] (at 50.0 µM), 26.1%. The growth inhibition in assay [3] (setting [7]) is -6%; in assay [3] (setting [8]), 4%; in assay [3] (at 50.0 µM) it was 15.7%; in assay [6] (setting [7]), 2%; in assay [6] (setting [8]), -5%; in assay [6] (at 50.0 µM), 28.4%. Further, the growth inhibition in assay [5] (setting [7]) is 2%; in assay [5] (setting [8]) it was 1%; in assay [5] (at 50.0 µM) it was 15.1%.
Take `C[C@]12C[C@@H](c3ccccc3)Nc3ccccc3N1C(c1ccccc1)=NO2`: the growth inhibition in assay [1] (setting [7]) is -4%; in assay [1] (setting [8]), 68%; in assay [1] (at 50.0 µM), 61%; in assay [2] (setting [7]), 10%; in assay [2] (setting [8]) it was 74% (active); in assay [2] (at 50.0 µM), 74.8% (active). The growth inhibition in assay [3] (setting [7]) is -13%; in assay [3] (setting [8]), 70% (active); in assay [3] (at 50.0 µM) it was 81% (active); in assay [6] (setting [7]), 5%; in assay [6] (setting [8]), 55%; in assay [6] (at 50.0 µM) it was 37.2%. In addition, the growth inhibition was -7% in assay [4] (setting [7]); 81% (active) in assay [4] (setting [8]); 62% in assay [4] (at 50.0 µM); -19% in assay [5] (setting [7]); 75% (active) in assay [5] (setting [8]); 73.5% (active) in assay [5] (at 50.0 µM).

For the origin of these results see PubChem BioAssay (NCI).
